Laboratory results as given in PubChem BioAssay AID1117319 (Southern Research Institute, 2015).
Several values for one entry are separate records, joined by “and”; a condition that tells them apart may be missing. Identical values can stand only once. The whole screen tested about 260,000 compounds, of which about 1,500 (0.58%) were called active. About 5% were inconclusive and are not listed.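 Rule for the calls: active = inhibition above a set limit at one or more doses, reproduced on every date tested; inconclusive = results disagree between test dates, or hit never tested in dose response; inactive = the rest.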 A selection follows. Measured potencies and affinities stand elsewhere.

biological target: Virion infectivity factor (Human immunodeficiency virus type 1 group M subtype B (isolate BH10)) + Virion infectivity factor (Human immunodeficiency virus type 1 group M subtype B (isolate BRU/LAI)) + Virion infectivity factor (Human immunodeficiency virus type 1 group M subtype B (isolate PCV12)) + Virion infectivity factor (Human immunodeficiency virus type 1 group M subtype B (isolate HXB2)) + DNA dC->dU-editing enzyme APOBEC-3G (Homo sapiens) (UniProt P69720+P69721+P69722+P69723+Q9HC16); assay: inhibitors of Vif binding to APOBEC3G peptide, primary screen, biochemical, TR-FRET, GST-Vif 1-94, biotin-A3G peptide, dose response retest (AID 1117319); conditions: active compounds read high;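 note: Vif residues 1-94 fused to GST binding biotinylated APOBEC3G peptide 110-148; 0% = full assay without inhibitor and 100% = GST in place of GST-Vif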

SMILES | inhibition
CCCCn1c(O)c(C(CC)=Nc2ccc3c(c2)CCC3)c(=O)[nH]c1=O | 7.31% (inactive)
C=CCn1c(O)c(C(CC)=NCCN2CCOCC2)c(=O)[nH]c1=O | 65.5% (inactive)
COc1ccccc1NC(=O)Cn1cnc2sc(C(=O)Nc3ccc(OC)c(OC)c3)c(C)c2c1=O | 0.19% (inactive)
COc1ccc(S(=O)(=O)N2CCCCCC2)cc1C(=O)N(C)Cc1ccc(F)cc1 | 4.27% (inactive)
C=CCNS(=O)(=O)c1cccc2cc(C(=O)O)c(O)cc12 | -0.91% (inactive)
CCN(CC)S(=O)(=O)c1cccc2cc(C(=O)O)c(O)cc12 | -3.16% (inactive)
Cc1ccc(N2C(=O)N(c3ccc(C)cc3)C3CS(=O)(=O)CC32)cc1 (stereo not given) | -8.71% (inactive)
C=CCn1c(COc2ccc(F)cc2)nnc1SCC(=O)N1CC(=O)Nc2ccccc21 | 3.87% (inactive)
CCOC(=O)c1c(C=O)c(C)n(Cc2ccccc2)c1C | 4.84% (inactive)
CCOC(=O)c1cc(C)n(Cc2ccccc2)c1C | 24.3% (inactive)
FC(F)(F)c1cc(-c2ccco2)nc(NCc2ccc(Cl)cc2)n1 | 3.96% (inactive)
FC(F)(F)c1cc(-c2ccco2)nc(NCc2ccccc2)n1 | 15.6% (inactive)
FC(F)(F)c1cc(-c2ccccc2)nc(NCc2cccnc2)n1 | -5.26% (inactive)
Fc1ccc(CNc2nc(-c3ccco3)cc(C(F)(F)F)n2)cc1 | 9.71% (inactive)
COc1ccc(/C=N/NC(=O)c2cccc([N+](=O)[O-])c2)cc1OS(=O)(=O)c1ccccc1 | 2.68% (inactive)
COc1ccc(NC(c2ccccc2)c2ccncc2)cc1 (stereo not given) | 7.39% (inactive)
CCC(C)(C)NC(=O)C(c1ccc(C)cc1)N(CCN1CCOCC1)C(=O)CNC(=O)c1cccs1 (stereo not given) | 2.09% (inactive)
Cc1c(NC(=O)Cc2noc3ccccc23)cccc1[N+](=O)[O-] | -3.42% (inactive)
CCN(CCCNC(=O)CN(C)S(=O)(=O)c1cccc2nsnc12)c1ccccc1 | 20.3% (inactive)
CC(=O)c1ccc(-c2cccs2)s1 | 2.24% (inactive)
O=Cc1ccc(-c2cccs2)s1 | -3.47% (inactive)
Cc1ccsc1/C=N/n1cnnc1 | -12.8% (inactive)
CCCCC(=O)N/N=C/c1sccc1C | -0.53% (inactive)
CCOC(=O)c1[nH]c(C)c(C(=O)N(CC)CC)c1C | 4.43% (inactive)

SMILES | inhibition
CC(=O)NS(=O)(=O)c1ccc(NC(=O)c2ccc(-n3nc(C)cc3C)cc2)cc1 | 0.12% (inactive)
CCOC(=O)C1CCN(C(=O)COC(=O)c2cc(-c3cccs3)nn2-c2ccccc2)CC1 | -3.24% (inactive)
O=C(O)CCN1/C(=C/C=Nc2ccccc2)Oc2ccccc21 | 20.6% (inactive)
O=S1(=O)CC(O)C(NCc2ccco2)C1 (stereo not given) | 11.1% (inactive)
COc1ccc(NC2CS(=O)(=O)CC2NCc2ccccc2)cc1 (stereo not given) | -0.42% (inactive)
COc1ccc(C2c3c(oc4ccccc4c3=O)C(=O)N2c2ccccn2)cc1OC (stereo not given) | -8.31% (inactive)
COC1OC(COC(=O)c2ccccc2)C(OC(=O)c2ccccc2)C1OC(=O)c1ccccc1 (stereo not given) | 3.23% (inactive)
COC(=O)c1cc(O)c(O)c(O)c1 | 16.7% (inactive)
O=C1c2ccccc2C(=O)N1CCc1csc(-c2ccccc2)n1 | 0.09% (inactive)
O=C(O)CC(c1ccccc1)c1ccccc1 | 0.95% (inactive)
O=C(O)CC(Cn1[nH]nnc1=S)c1ccccc1 (stereo not given) | -2.23% (inactive)
Cc1cccc(N=CC=C2OC(C)(C)C(C)(C)O2)c1 | -6.65% (inactive)
Cc1ccc(NC(=O)CNC(=O)c2ccc(C(C)(C)C)cc2)cc1S(=O)(=O)N1CCOCC1 | 0.79% (inactive)
CCO[C@H]1OC(C(=O)N2CCN(Cc3ccc4c(c3)OCO4)CC2)=C[C@@H](c2cn(C(C)=O)c3ccccc23)[C@@H]1CCCO | -9.76% (inactive)
O=C(CN1C(=O)NC2(CCCCC2)C1=O)NCc1ccc2c(c1)OCO2 | -8.65% (inactive)
O=C(CN1C(=O)NC2(CCCCCC2)C1=O)NCc1cccs1 | -5.46% (inactive)
CC1CCC2(CC1)NC(=O)N(CC(=O)NCc1ccc3c(c1)OCO3)C2=O (stereo not given) | -3.28% (inactive)
CC1CCC2(CC1)NC(=O)N(CC(=O)NCc1cccs1)C2=O (stereo not given) | -3.91% (inactive)
O=C(c1nc2ccccn2c1CNCCCn1cccn1)N1CCCC1 | 23.8% (inactive)
C/C(=N\NC(=O)Cn1ccc(C(F)(F)F)n1)c1ccc2c(c1)OCO2 | -1.38% (inactive)
CCN(CC)CCOC(=O)c1ccc(NC(=O)c2cccc(C)c2[N+](=O)[O-])cc1 | 2.15% (inactive)
COc1ccc(CNC(=O)C(c2ccncc2)N(C(=O)Cc2cccs2)c2cccnc2)cc1 (stereo not given) | 2.85% (inactive)
COc1ccc(NC(=O)C[C@H]2C(=O)N(Cc3cccnc3)C[C@@H]2Cc2ccccc2)cc1 | -1.58% (inactive)
CCCNC(=O)Cc1ncn[nH]1 | -3.15% (inactive)

SMILES | inhibition
O=C(NCCc1ccccc1)c1ncn[nH]1 | 28.1% (inactive)
O=C(CCN1C(=O)c2ccccc2C1=O)CN1CCOCC1 | -9.57% (inactive)
O=C(NC1CCCC1)C(c1ccc(Cl)cc1)N1CCc2ccccc21 (stereo not given) | 2.15% (inactive)
CCc1ccc(CN(Cc2cccnc2)C(=O)/C=C/c2ccc(OC)cc2)cc1 | -6.21% (inactive)
CC(C)(C)c1ccc(C(=O)N2CCN(c3ncccn3)CC2)cc1 | -3.51% (inactive)
CCN1C(=O)/C(=C/N2CCc3ccccc32)SC1=S | 2.5% (inactive)
c1ccc2c(c1)CCN2CCN1CCc2ccccc21 | -3.68% (inactive)
O=C(C#Cc1ccccc1)c1ccccc1 | -8.84% (inactive)
COc1ccc(Cl)cc1N(CC(=O)Nc1cccc(SC)c1)S(C)(=O)=O | 4.16% (inactive)
CCN1C(=O)/C(=C/N(C)c2ccccc2)OC1=S | 0.98% (inactive)
CC(C)(C)c1ccc(OCCC(=O)Nc2cccc(S(=O)(=O)NC3=NCCCCC3)c2)cc1 | -0.89% (inactive)
COc1ccc(Nc2nc(C(=O)NCc3ccco3)cs2)cc1 | -1.71% (inactive)
O=C(NCc1ccco1)c1csc(Nc2ccccc2Cl)n1 | -7.13% (inactive)
O=C(CNC(=O)c1ccccc1F)OCCOc1cccc(Cl)c1 | 3.91% (inactive)
Cc1ccc(CCNC(=O)C2CC(c3ccccc3C(F)(F)F)=NO2)cc1 (stereo not given) | -3.19% (inactive)
COc1ccc(-c2c(C#N)cnc(C)c2C)c(O)c1OC | -2.84% (inactive)
COc1ccc(C2=C(N)c3ccccc3C2=O)cc1 | 29% (inactive)
NC1=C(Br)C(=O)c2ncccc2C1=O | 0.39% (inactive)
Cc1cccc(N2C(=O)c3ccc(Br)cc3C2=O)n1 | 1.11% (inactive)
COc1ccc(-c2c(N)cnc(C(=O)O)c2C)c(OCc2ccccc2)c1OC | 2.47% (inactive)
COc1ccc(N)c2c1C(=O)c1ccccc1C2=O | -29.2% (inactive)
COc1ccc(CC(=O)Nc2ccc(C(N)=O)cc2)cc1 | 15.2% (inactive)
CCOc1ccc(N2C(=O)CC(N(Cc3ccco3)C(=O)CC)C2=O)cc1 (stereo not given) | 0.31% (inactive)
Cc1c(N/C(=N/S(=O)(=O)c2ccc(F)cc2)c2ccccc2)c(=O)n(-c2ccccc2)n1C | 0.73% (inactive)

SMILES | inhibition
Cc1sc2nc(CSC(C)C(=O)NC3(C#N)CCCCC3)[nH]c(=O)c2c1C (stereo not given) | 9.91% (inactive)
C[C@]12C=CC(=O)C=C1CCC1C2CC[C@@]2(C)C1CCC21OCCO1 (stereo not given in full) | -4.95% (inactive)
C=C(C)COc1ccc2c(CC)cc(=O)oc2c1C | -15.7% (inactive)
O=C(CCCN1C(=O)/C(=C\c2cccs2)SC1=S)Nc1ccccc1O | 3.84% (inactive)
COc1ccc(/C=C2/SC(=S)N(CCCC(=O)Nc3cccc(O)c3)C2=O)cc1 | 4.43% (inactive)
O=C(CCCN1C(=O)/C(=C\c2ccccc2)SC1=S)Nc1ccc(O)cc1 | 7.93% (inactive)
O=C(CCN1C(=O)/C(=C/c2ccco2)SC1=S)Nc1ccc(O)cc1C(=O)O | 20.3% (inactive)
CCN1C=C(Cc2ccccc2C)C2=C(C1)C(c1ccccc1C)C(C#N)=C(N)O2 (stereo not given) | 3.15% (inactive)
O=C(CCC(=O)Nc1ccccc1Cl)NNC(=O)Nc1cccc([N+](=O)[O-])c1 | -2.42% (inactive)
c1ccc(N2CCN(c3cnccn3)CC2)nc1 | -2.48% (inactive)
c1ccc(N2CCN(c3ncccn3)CC2)cc1 | 2.21% (inactive)
Cc1ccc(Sc2ncccc2C(=O)O)cc1 | 1.95% (inactive)
O=C(NCC(c1ccco1)N1CCCC1)c1cn(-c2ccccc2)nc1-c1ccc(F)cc1 (stereo not given) | -3.8% (inactive)
C[C@H](NS(=O)(=O)c1ccccc1)C(=O)N1CCN(C(c2ccccc2)c2ccccc2)CC1 | 0.88% (inactive)
COc1ccc(OC)c(NS(=O)(=O)c2ccc(Br)s2)c1 | 2.77% (inactive)
Oc1cccc2ccc(N3CCOCC3)nc12 | -8.55% (inactive)
CC(C)(C)C(=O)Oc1cc(N)n(S(=O)(=O)c2ccccc2)n1 | -2.72% (inactive) and -3.77% (inactive)
COc1ccc(CN(C(=O)c2cccs2)c2ccccc2C(=O)O)cc1 | -12.9% (inactive)
O=C1OCCC1Sc1ncnc2sc3c(c12)CCC3 (stereo not given) | 21.7% (inactive)
CN(Cc1ccccc1)C(=O)COC(=O)C1CCN(S(=O)(=O)c2ccc3c(c2)OCCO3)CC1 | -5.03% (inactive)
COC(=O)c1[nH]c(C)c(/C(O)=C2\C(=O)C(=O)N(CCN3CCOCC3)C2c2ccco2)c1C (stereo not given) | 10.8% (inactive)
Cc1ccc(C)c(/C(O)=C2\C(=O)C(=O)N(CCCN3CCOCC3)C2c2cccnc2)c1 (stereo not given) | -1.34% (inactive)
CC(CCc1ccccc1)NC(=O)c1nnc(Cc2ccc(Cl)cc2)o1 (stereo not given) | -1.14% (inactive)
